Rows were chosen to be rich in hits. Some 0.34% of all compounds tested hit in one or more screens of this group.
Vif-A3G inh – qHTS for Inhibitors of Vif-A3G Interactions: qHTS. DNA dC->dU-editing enzyme APOBEC-3G (Homo sapiens), Q9HC16. HeLa A3G-eYFP + Vif (tagged APOBEC3G with the HIV-1 protein that degrades it), YFP fluorescence, overnight. Potency, µM (series often up to 46.1 µM), inactives show top-dose activity, negative = active, usual class: inhibitors. hit rate 0.076% among 410,000; also: % is scaled to controls: 0 for no effect and ±100 for the full control effect; nearly all actives have a fitted effect of over 60% in size
Target sequence (Q9HC16 whole entry, looked up): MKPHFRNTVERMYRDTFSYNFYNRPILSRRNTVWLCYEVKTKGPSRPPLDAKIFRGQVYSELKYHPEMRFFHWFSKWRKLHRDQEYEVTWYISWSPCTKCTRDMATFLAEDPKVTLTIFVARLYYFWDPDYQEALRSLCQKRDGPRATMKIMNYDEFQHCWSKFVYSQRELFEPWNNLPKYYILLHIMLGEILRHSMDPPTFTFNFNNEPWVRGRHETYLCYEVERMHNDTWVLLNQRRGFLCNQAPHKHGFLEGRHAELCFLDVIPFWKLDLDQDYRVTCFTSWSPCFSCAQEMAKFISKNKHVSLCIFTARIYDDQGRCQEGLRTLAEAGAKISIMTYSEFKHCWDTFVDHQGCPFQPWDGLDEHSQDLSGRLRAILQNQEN
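Read-out is eYFP fluorescence (Ex 488/Em 500-530) from Vif-expressing HeLa A3G-eYFP cells; more signal means A3G escaped Vif-mediated degradation. Cells plated overnight, compound pinned in, incubated overnight at 37 deg C.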
Vif-A3F inh – qHTS for Inhibitors of Vif-A3F Interactions: qHTS; AID 602313, 2012; Potency, µM (titrated, usually from 46.1 µM), for inactives: top-dose activity, negative = active; HeLa A3F-eYFP + Vif (tagged APOBEC3F with the HIV-1 protein that degrades it), YFP fluorescence increase; hit rate 0.2% among 390,000; also: % of control where 0% means no effect; nearly all actives have a fitted effect of over 65% in size
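HeLa cells stably expressing Vif plus C-terminally eYFP-tagged A3F were seeded, incubated overnight at 37 deg C, dosed with compound, incubated overnight again at 37 deg C. Yellow fluorescence (Ex 488/Em 500-530) reported blocked Vif-mediated A3F-eYFP degradation.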
Epigenetic derep – Quantitative High-Throughput Screen for Regulators of Epigenetic Control. murine LDR cells, GFP reporter derepression, 30 h. Potency, µM (series often up to 53.9 µM), inactives show top-dose GFP activation, most hits filed as activators. hit rate 0.2% among 280,000. AID 1865, 2009; also: % of control where 0% means no effect; nearly all actives have a fitted effect of over 60% in size
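In this reporter-derepression format, murine cells bearing a silenced integrated CMV-GFP locus incubate with test compound (30 h, 37 C), then are washed and imaged; fluorescent objects of 20–120 um count as induced cells.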
An asterisk follows results filed as active. Calls follow the shape of the dose curve; as a rule, active = well fitted curve in the direction sought with a large enough effect; inconclusive = small, poorly fitted or top-dose-only effect, or another doubt; inactive = no such curve, though single readings can be large; an effect the other way counts as inactive or inconclusive. Potency is read from the fitted curve at half-maximal effect.

Results for Cc1ccc(C)c2nc(SCC(=O)Nc3ccc4c(c3)OCO4)c(C#N)cc12 ?
Vif-A3G inh: 0%; Vif-A3F inh: -4%; Epigenetic derep: 0%

What do the screens show for `Cc1cccc(-c2noc(-c3cccnc3NCc3ccco3)n2)c1`?
Vif-A3G inh: 0%; Vif-A3F inh: 4%; Epigenetic derep: -1%

What do the screens show for `O=C(c1ccccc1)C(c1ccccc1)[n+]1csc2ccccc21` (stereo not given)?
Vif-A3G inh: 4%

How did Nc1ccccc1C=C1Cc2ccccc2C1=O do in these assays?
Vif-A3G inh: inconclusive; Vif-A3F inh: 6.3µM*

What do the screens show for `C/C(=C1/C=Nc2ccccc21)c1ccc(N(C)C)cc1`?
Vif-A3G inh: -6%

How did O=C(Nc1cccc(Cl)c1)c1ccc(NCCCN2CCOCC2)c([N+](=O)[O-])c1 do in these assays?
Vif-A3G inh: 1%; Vif-A3F inh: -14%; Epigenetic derep: 1%

How did Cc1ccc(NC(=O)Cn2nc(C)c3nn(-c4ccc(Cl)cc4)c(C)c3c2=O)cc1C do in these assays?
Vif-A3G inh: 0%; Vif-A3F inh: 0%; Epigenetic derep: 14%

Results for O=C(CN1C(=O)S/C(=C\c2cc(Cl)c(O)c(Cl)c2)C1=O)Nc1ccccc1 ?
Vif-A3G inh: inconclusive; Vif-A3F inh: 13µM*

How did N#Cc1c(NC(=S)NC(=O)c2ccccc2)sc2c1CCN(CCc1ccccc1)C2 do in these assays?
Epigenetic derep: 5.6µM*

Results for COc1ccc(N2CCN(S(=O)(=O)c3ccc(OC)c(-c4noc(C)n4)c3)CC2)cc1 ?
Vif-A3G inh: 11%; Vif-A3F inh: -1%; Epigenetic derep: 5µM*

Results for CC[n+]1ccccc1/C=C1\Sc2ccc(C)cc2N1C ?
Vif-A3G inh: inconclusive; Vif-A3F inh: 22µM*

How did CCCCCCc1ccc(C(=O)CCN(C)C)cc1 do in these assays?
Vif-A3G inh: -4%

Results for Cc1ccc(NC(=O)c2cc(S(=O)(=O)N3CCc4ccccc43)cn2C)c(Cl)c1 ?
Vif-A3G inh: 9%; Vif-A3F inh: -18%; Epigenetic derep: 0%

Results for N#C/C(=C/c1ccc(N2CCOCC2)o1)c1ccc(Cl)cc1 ?
Vif-A3G inh: 7.1µM*; Vif-A3F inh: inconclusive; Epigenetic derep: 3.2µM*

Results for CCN1CCc2c(sc(NC(=O)CSc3ccccc3)c2-c2nc3ccccc3s2)C1 ?
Vif-A3G inh: inconclusive; Vif-A3F inh: inconclusive; Epigenetic derep: 0.89µM*

Results for O=C(Nc1ccccc1)C(Cc1ccccc1)N1Cc2ccccc2C1=O (stereo not given) ?
Vif-A3G inh: 1%; Vif-A3F inh: 7%; Epigenetic derep: 1%

What do the screens show for `Cc1nn(C(C)C(=O)NCc2ccco2)c(C)c1[N+](=O)[O-]` (stereo not given)?
Vif-A3G inh: 0%; Vif-A3F inh: -2%; Epigenetic derep: 0%

Results for CCN(CC)C(=O)CSc1nc(N)c(C#N)c(-c2cccs2)c1C#N ?
Vif-A3G inh: 0%; Vif-A3F inh: 1%; Epigenetic derep: -2%

What do the screens show for `Cc1ccc(C(=O)NCCn2c(N)c(C#N)c3nc4ccccc4nc32)cc1`?
Vif-A3G inh: inconclusive; Vif-A3F inh: 22µM*; Epigenetic derep: inconclusive

Results for Cc1cccc(OCC(=O)NCc2ccc3c(c2)CCN3C(=O)c2ccccc2)c1 ?
Vif-A3G inh: -6%; Vif-A3F inh: 5%; Epigenetic derep: -1%

What do the screens show for `O=C(NCCN1CCN(c2cccc(Cl)c2)CC1)C1COc2ccccc2C1` (stereo not given)?
Epigenetic derep: -1%

How did COc1ccccc1N=Nc1ccc(O)c2ncccc12 do in these assays?
Vif-A3G inh: 0%; Vif-A3F inh: 4%

How did CCCCOc1ccc(S(=O)(=O)NCc2csc(-c3ccc(OC)cc3)n2)cc1 do in these assays?
Epigenetic derep: -3%

What do the screens show for `CCOc1cc(/C=C2/C(=N)N3C(=NC2=O)SN=C3S(C)(=O)=O)ccc1OC(=O)c1ccco1`?
Vif-A3G inh: -7%; Vif-A3F inh: 13µM*

How did O=C1/C(=C/c2cccc(O)c2)SC(=S)N1CC1CCCO1 (stereo not given) do in these assays?
Vif-A3G inh: -6%; Vif-A3F inh: 6%; Epigenetic derep: -6%

Results for CN1CCC(OC(=O)c2cc3cc(Cl)cc(Cl)c3oc2=O)CC1 ?
Vif-A3G inh: 11µM*; Vif-A3F inh: 4%

What do the screens show for `O=C(O)/C=C/c1ccc([N+](=O)[O-])o1`?
Vif-A3G inh: 2%; Vif-A3F inh: 15%; Epigenetic derep: 3%

Results for CN(C)c1ccc(C=C2SC(=S)NC2=O)cc1 ?
Vif-A3G inh: 10µM*; Vif-A3F inh: inconclusive

What do the screens show for `COc1cc2c(=O)c(S(=O)(=O)c3ccc(C)cc3)cn(Cc3cccc(C)c3)c2cc1OC`?
Vif-A3G inh: -1%; Vif-A3F inh: -12%; Epigenetic derep: -8%

What do the screens show for `CC(C)(C)n1ncc2c(=O)n(Cc3cccc(Cl)c3Cl)cnc21`?
Vif-A3G inh: 2%

What do the screens show for `Cc1ccc(-c2noc(-c3nnn(CC(=O)Nc4cccc(C(F)(F)F)c4)c3N)n2)cc1`?
Epigenetic derep: -3%

Results for COc1cc(/C=C2\SC(=Nc3cccnc3)NC2=O)cc(OC)c1OC ?
Vif-A3G inh: inconclusive; Vif-A3F inh: 25µM*; Epigenetic derep: 0%

What do the screens show for `CCCCn1c(N)c(N(CCC(C)C)C(=O)COC(=O)c2ccc([N+](=O)[O-])s2)c(=O)[nH]c1=O`?
Vif-A3G inh: -23%; Vif-A3F inh: inconclusive

Results for Fc1ccccc1N1CCN(c2ncnc3onc(-c4cccc(Cl)c4)c23)CC1 ?
Vif-A3G inh: -3%; Vif-A3F inh: -8%; Epigenetic derep: 2%

How did CCOC(=O)c1cnn2c(C(F)(F)F)cc(-c3ccc(Br)cc3)nc12 do in these assays?
Vif-A3G inh: -5%; Vif-A3F inh: -1%; Epigenetic derep: 0%

What do the screens show for `CN(C)c1ccc(/C=C/c2sc3ccccc3[n+]2CCCCI)cc1`?
Vif-A3G inh: -11%

How did CN(C)c1ccc(/C=C/c2ccnc3ccccc23)cc1[N+](=O)[O-] do in these assays?
Vif-A3G inh: 1%

How did CN(C)CCNc1ccc(CO)c2sc3ccc(O)cc3c(=O)c12 do in these assays?
Vif-A3G inh: -3%; Vif-A3F inh: 9%

What do the screens show for `Brc1ccc(Nc2nc3ccccc3n3nnnc23)cc1`?
Epigenetic derep: -1%

Results for O=S(=O)(c1ccc(Br)s1)N1CCN(c2cccc(C(F)(F)F)c2)CC1 ?
Vif-A3G inh: -2%; Vif-A3F inh: 1%; Epigenetic derep: -3%
